Source: publication PMC5913336, “True equilibrium measurement of transcription factor-DNA binding affinities using automated polarization microscopy”

Each sequence was assayed against T1, EcR (Drosophila melanogaster, UniProt P34021 251-348) (assay: FP; 33 mM phosphate pH 7.0, 90 mM NaCl, 0.01% Tween 20, 0.1 mM DTT, 0.5% agarose; room temperature). Settings: tags: N-GST (pGEX-6P-1, kept); dsDNA, one strand shown.
T1 sequence: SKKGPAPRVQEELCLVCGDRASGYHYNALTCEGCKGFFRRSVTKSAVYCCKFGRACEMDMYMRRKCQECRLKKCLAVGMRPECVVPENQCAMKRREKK

Row | Sequence | binding signal | Kd
1 | GAATGATCCCTAC | 9.3 Kd / Kd of best base at the position | –
2 | TAATGACCCCTAC | 1.83 Kd / Kd of best base at the position | –
3 | GAATGAGCCCTAC | 12.7 Kd / Kd of best base at the position | –
4 | GAATGAACCCTAC | 1.84 Kd / Kd of best base at the position | –
5 | GAGTGACCCCTAC | 1.99 Kd / Kd of best base at the position | –
6 | GAATCACCCCTAC | 9.57 Kd / Kd of best base at the position | –
7 | GAATGACCCCAAC | 1.46 Kd / Kd of best base at the position | –
8 | GAATGACCCCTGC | 1.47 Kd / Kd of best base at the position | –
9 | GAATTACCCCTAC | 11.6 Kd / Kd of best base at the position | –
10 | GAATGACCCCTTC | 1.34 Kd / Kd of best base at the position | –
11 | GAATGACCTCTAC | 1.03 Kd / Kd of best base at the position | –
12 | GAATGACCCCTAG | 1.29 Kd / Kd of best base at the position | –
13 | GAATGACCCATAC | 2.6 Kd / Kd of best base at the position | –
14 | GAATGACACCTAC | 4.55 Kd / Kd of best base at the position | –
15 | GGATGACCCCTAC | 1.78 Kd / Kd of best base at the position | –
16 | GAATGGCCCCTAC | 5.84 Kd / Kd of best base at the position | –
17 | GAATGACCACTAC | 5.04 Kd / Kd of best base at the position | –
18 | GAAAGACCCCTAC | 8.21 Kd / Kd of best base at the position | –
19 | GAACGACCCCTAC | 3.06 Kd / Kd of best base at the position | –
20 | GAATGACGCCTAC | 19.5 Kd / Kd of best base at the position | –

Row | Sequence | binding signal | Kd
21 | GAATGACTCCTAC | 7.37 Kd / Kd of best base at the position | –
22 | GTATGACCCCTAC | 1.76 Kd / Kd of best base at the position | –
23 | GAATGACCCCTAC | – | ~23.7 nM
24 | GAATAACCCCTAC | 3.47 Kd / Kd of best base at the position | –
25 | GAATGCCCCCTAC | 3.38 Kd / Kd of best base at the position | –
26 | GAATGACCCCCAC | 1.69 Kd / Kd of best base at the position | –
27 | GAATGACCCTTAC | 1.59 Kd / Kd of best base at the position | –
28 | GAATGACCCCGAC | 1.46 Kd / Kd of best base at the position | –
29 | AAATGACCCCTAC | 1.94 Kd / Kd of best base at the position | –
30 | GCATGACCCCTAC | 2.1 Kd / Kd of best base at the position | –
31 | GAATGACCCCTAT | 1.25 Kd / Kd of best base at the position | –
32 | GACTGACCCCTAC | 2.46 Kd / Kd of best base at the position | –
33 | GAATGACCCCTCC | 1.29 Kd / Kd of best base at the position | –
34 | GAATGACCGCTAC | 2.37 Kd / Kd of best base at the position | –
35 | GAATGACCCGTAC | 2.06 Kd / Kd of best base at the position | –
36 | CAATGACCCCTAC | 1.8 Kd / Kd of best base at the position | –
37 | GAAGGACCCCTAC | 10 Kd / Kd of best base at the position | –
38 | GAATGTCCCCTAC | 6.26 Kd / Kd of best base at the position | –
39 | GATTGACCCCTAC | 1.87 Kd / Kd of best base at the position | –
